Test results: PubChem BioAssay
Active and inactive are the calls of the source. No rule for the calls is given here.

These compounds were tested against Protein kinase 7 (PK7), Plasmodium falciparum 3D7 (PF3D7_0213400) (UniProt Q7YTF7) (assay: inhibition of Plasmodium PK7 catalytic activity – biochemical, TCAMS antimalarial set, Kinase-Glo luminescence (AID 1159587)). Settings: recombinant PfPK7, Kinase-Glo ATP depletion luminescence.
Sequence of Protein kinase 7 (PK7), Plasmodium falciparum 3D7 (PF3D7_0213400) (Q7YTF7 1-343): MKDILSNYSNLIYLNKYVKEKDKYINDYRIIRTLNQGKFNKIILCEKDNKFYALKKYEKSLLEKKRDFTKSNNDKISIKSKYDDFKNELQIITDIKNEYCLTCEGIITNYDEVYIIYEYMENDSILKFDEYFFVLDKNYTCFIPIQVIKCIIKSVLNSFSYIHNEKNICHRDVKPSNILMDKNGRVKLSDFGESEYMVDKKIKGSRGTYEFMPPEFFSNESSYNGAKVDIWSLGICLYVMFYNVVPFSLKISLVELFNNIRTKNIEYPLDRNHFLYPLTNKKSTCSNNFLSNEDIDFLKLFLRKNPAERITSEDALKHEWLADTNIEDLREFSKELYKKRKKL

outcome, inactive:
CNc1ccc(CNCc2cccc(-c3ccc(-c4nc5c(C)cccc5[nH]4)cc3)c2)cc1
COc1ccc(C2C(C(=O)Nc3cc(C)ccc3OC)c3ccccc3C(=O)N2C)cc1 (stereo not given)
N#Cc1ccccc1Sc1ccccc1C(=O)Nc1ccc2ccccc2n1
COc1ccc2nccc([C@@H](O)CN3CCC(NC(=O)c4ccc(Cl)c([N+](=O)[O-])c4)CC3)c2c1
O=C(Nc1cccc(-c2cccc(-c3nc4ccc(C(F)(F)F)cc4[nH]3)c2)c1)c1ccncc1
O=C(Nc1ccccc1)c1nn(CCCN2CCC(N3CCCC3)CC2)cc1-c1ccc(Cl)c(Cl)c1
CC(=O)NC(c1cccs1)c1cc(Cl)c2cccnc2c1O (stereo not given)
COc1cc(NC(=O)N2CCc3ccc(OCCN4CCCCC4)cc32)cc(C(F)(F)F)c1
Cc1cc(N[C@@H](Cc2ccccc2)C(=O)NCCOc2ccccc2)nc(NCCOc2ccccc2)n1
Cc1nc(-c2ccc(-c3ccc(NC(=O)c4coc5ccc(N6C[C@@H](C)N(C)[C@@H](C)C6)cc45)cc3)c(C)c2)no1
N#Cc1ccc2c(c1)CCN(CCC1CCC(NC(=O)/C=C/c3cc(Br)cs3)CC1)CC2 (stereo not given)
CN1CCN(c2ccnc3ccc(NC(=O)Nc4ccccc4Br)cc23)CC1
Cc1nc2ccc3ccc(CNc4ccc5c(c4)CN([C@H](CCC(=O)O)C(=O)O)C5=O)cc3c2c(=O)[nH]1
CCCC(=O)NC(c1ccc(C(C)C)cc1)c1ccc2cccnc2c1O (stereo not given)
COc1ccc2nccc([C@@H](O)CN3CCC(NCCOc4cccc(F)c4F)CC3)c2c1
Cc1cc(N[C@@H](CC(C)C)C(=O)NCc2cccc(F)c2)nc(NCCc2ccc(F)cc2)n1
COCCn1c(-c2nc(-c3ccc(F)cc3)cnc2N)nc2ccccc21
C=CCc1cc(Br)ccc1OCCCON1C(N)=NC(N)=NC1(C)C
O=C(Nc1ccnc2ccccc12)NC1CCN(Cc2ccccc2)CC1
O=C(/C=C/c1ccc(Cl)c(Cl)c1)NC1CCC(CN2CCC(c3coc4ccccc34)CC2)CC1 (stereo not given)
Oc1cccc(Nc2nc(NCc3ccco3)c3ccccc3n2)c1
CN(C)C(=NCCCCCCN=C(/N=C(/N)Nc1ccc(Cl)cc1)N(C)C)/N=C(/N)Nc1ccc(Cl)cc1
CC1CCC2(CC1)N=C(N)N=C(N)N2OCc1ccc(Br)c2ccccc12 (stereo not given)
O=S(=O)(NCCN1CCCC1)c1cccc(-c2cccc(CNCc3ccc(F)cc3)c2)c1
COc1ccc2nccc([C@@H](O)CN3CCC(NC(=O)/C=C/c4ccc(Cl)c(C(F)(F)F)c4)CC3)c2c1
Clc1ccc2c(N3CCCNCC3)ccnc2c1
c1ccc(Cn2nnnc2-c2cccc(Nc3ccnc4cc(-c5nccs5)ccc34)c2)cc1
CC(C)Oc1cc2c(cc1NS(=O)(=O)c1ccc(-c3cccs3)cc1)CCN(C)CC2
Cc1cc([N+](=O)[O-])ccc1N1CCN(CCCCNC(=O)c2ccc(NC(=O)c3ccc(Cl)cc3)cc2)CC1
CC1CCC(NCc2c(O)ccc3ccccc23)CC1 (stereo not given)
CCNc1cc(C(=O)N[C@@H](Cc2cc(F)cc(F)c2)[C@H](O)CNCc2cccc(C(F)(F)F)c2)cc(N2CCCCS2(=O)=O)c1
CCc1ccc(NC(=O)c2cccc(CN3CCCN(CC4CCCCC4)CC3)c2)cc1
CC1(C)N=C(NC(=O)Nc2ccc([N+](=O)[O-])cc2)N=C(N)N1OCc1cccc2ccccc12
O=C(Nc1ccc(Cl)cc1)NC1CCN(CCCCCNC(=O)[C@@H]2C[C@H]2c2ccc(Cl)c(Cl)c2)CC1
O=C(NC1CCCCCC1)C1CCCN(C(=O)c2ccc(O)c(-c3ccc(Cl)c(Cl)c3)c2)C1 (stereo not given)
O=C(Nc1ccc2c(c1)CCC2)c1nc(N2CCN(c3ccncc3)CC2)ccc1Cl
CCNc1cc(C(=O)N[C@@H](Cc2ccccc2)[C@H](O)CNC2(Cc3cccc(Cl)c3)CCC2)cc(N2CCCCS2(=O)=O)c1
COc1ccc(-c2ccc(CNC3Cc4ccccc4C3)cc2)cc1S(=O)(=O)NCCN1CCCC1
N#Cc1ccc2c(c1)CCN(CCC1CCC(Nc3ncnc4ccccc34)CC1)C2 (stereo not given)
Cc1[nH]c(C)c(-c2ccc(-c3ccc(Cl)cc3)nc2)c(=O)c1Cl
